From PubChem BioAssay
Sampled rows, rich in hits. Any-hit rate of the full collection: about 19%.
TDP1 cell noCPT: qHTS for Inhibitors of human tyrosyl-DNA phosphodiesterase 1 (TDP1): qHTS in cells in absence of CPT | DT40 Tdp1-/- hTDP1 cells, no CPT, ATP luminescence, 48 h | Potency, µM (series often up to 46.2 µM), without a hit: at the top dose activity change, negative = growth inhibition, most hits filed as inhibitors | actives 15% (n = 420,000) | AID 686978, 2013; further: nearly all actives have a fitted effect of over 55% in size
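Compound effects on proliferation are scored in DT40 Tdp1-/-;hTDP1 cells in the absence of CPT. ATP levels (CellTiter-Glo luminescence) are recorded after a ≥48 hr, 37 °C incubation.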
KB-V1 cytotox: qHTS assay for MDR1-selective chemotherapeutics: Primary screen using the drug-selected MDR subline cells KB-V1 | actives 3.4% (n = 400,000) | Potency, µM (top dose mostly 46.1 µM), most hits filed as cytotoxic | KB-V1 MDR cells viability, CellTiter-Glo, 72 h; further: nearly all actives have a fitted effect of over 60% in size
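Cytotoxicity toward P-gp-expressing KB-V1 cells was determined as loss of CellTiter-Glo luminescence after 72 h at 37 degrees C. Compounds were tested in quantitative HTS format across a concentration range, with curves fitted to normalized data.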
TDP1 cell CPT: qHTS for Inhibitors of human tyrosyl-DNA phosphodiesterase 1 (TDP1): qHTS in cells in presence of CPT. chicken DT40 Tdp1-/-;hTDP1 cells + 20 nM CPT, ATP luminescence, 48 h. Potency, µM (highest dose often 46.2 µM), without a hit: at the top dose activity change, negative = growth inhibition, actives largely listed as inhibitors. actives 12% (n = 420,000); further: nearly all actives have a fitted effect of over 55% in size
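Cell growth measured by CellTiter-Glo luminescence after a minimum 48 h, 37 C compound exposure with 20 nM CPT in Tdp1-knockout DT40 cells stably expressing hTDP1, seeded 400/well; qHTS titration format.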
HT1080 IDH1KD tx: qHTS for induction of synthetic lethality in tumor cells producing 2HG: qHTS for the HT-1080-IDH1KD cell line. actives 2% (n = 360,000). HT-1080 IDH1 knockdown viability, ATP luminescence, 48 h. Potency, µM (doses to about 46.1 µM), for inactives: at the top dose activity, negative = toxicity, usual class: cytotoxic;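 further: 0% = DMSO wells and -100% = cell-free medium wells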
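After a 2 h attachment period, IDH1KD HT-1080 cells took pin-transferred compound for 48 h at 37 °C; ATP-based luminescence after 10 min room-temperature reagent incubation reported viability.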
KB-3-1 tox: qHTS assay for MDR1-selective chemotherapeutics: Primary screen using the parental adenocarcinoma cell KB-3-1 | actives 1.4% (n = 400,000) | AID 1347075, 2019 | KB-3-1 viability, CellTiter-Glo ATP luminescence, 72 h | Potency, µM (titrated, usually from 46.1 µM), usual class: cytotoxic; further: nearly all actives have a fitted effect of over 60% in size
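Cytotoxicity in the drug-sensitive parental line KB-3-1 was scored as loss of CellTiter-Glo luminescence following 72 h incubation with compound. Values come from curve fitting of normalized concentration-response data.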
HT1080NT lethal: qHTS for induction of synthetic lethality in tumor cells producing 2HG: qHTS for the HT-1080-NT fibrosarcoma cell line | HT-1080-NT fibrosarcoma viability, CellTiter-Glo ATP luminescence, 48 h | Potency, µM (highest dose often 46.1 µM), without a hit: at the highest dose activity, negative = less viability, hits mostly cytotoxic | actives 1.6% (n = 360,000);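 further: NT is the 2HG producing partner of a matched IDH1 knockdown line; 0% = DMSO-treated cells and -100% = media-only wells without cells; nearly all actives have a fitted effect of over 55% in size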
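750 cells/well, RPMI + 5% FBS; 2 h settle, compound pin-transfer, 48 h at 37 degrees C. CellTiter-Glo 10 min RT, luminescence. Normalized to DMSO and media-only wells.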
The depositor's hits bear a star; i = inactive; ? = inconclusive; / = not tested or not shown; ! = not active in a repeat; [ ] = dose if it differs, or a comment. The call rests on the fitted dose curve; in most records, active means well fitted curve in the direction sought with a large enough effect; inconclusive means small, poorly fitted or top-dose-only effect, or another doubt; inactive means no such curve, though single readings can be large; an effect the other way counts as inactive or inconclusive. Unless noted, on the % scale 0 is the no-effect control and ±100 the full control effect; potency means the concentration at half of the fitted maximal effect.

SMILES	TDP1 cell noCPT	KB-V1 cytotox	TDP1 cell CPT	HT1080 IDH1KD tx	KB-3-1 tox	HT1080NT lethal
CCCCC(=O)NC(=S)Nc1cccc(Cl)c1N1CCCCC1	?	21µM*	?	-16%	i	0%
COc1cccc(NS(=O)(=O)c2ccc3[nH]cc(C(=O)NCCc4ccccc4)c(=O)c3c2)c1	?	i	?	/	i	/
CCC(CC)COC(=O)C1=C(C)NC(=O)NC1c1ccc(N(C)C)cc1 (stereo unspecified)	21µM*	i	?	0%	i	1%
CSC(=Nc1ccccc1)N=C(SCc1ccccc1)N(C)C	1.3µM*	5.8µM*	1.2µM*	13µM*	4.1µM*	21µM*
CCOc1ccc(N2CC(C(=O)Nc3cccc(C(=O)NC4CC4)c3)CC2=O)cc1 (stereo unspecified)	4%	i	-1%	6%	i	10%
CC1(C)CC2CC(C)(CN2S(=O)(=O)c2ccc(C(=O)Nc3cccc(S(=O)(=O)N4CCOCC4)c3)cc2)C1 (stereo unspecified)	5.8µM*	?	4.1µM*	?	i	-20%
O=C(CCn1cnc2onc(-c3ccc(F)cc3)c2c1=O)N1CCN(c2ccccc2F)CC1	?	i	?	/	i	/
O=C(Nc1ccc(Cl)cc1)Nc1nc(-c2ccccc2O)cs1	4.6µM*	?	5.2µM*	-20%	?	-14%
CC(C)(C)C(=O)NC(Nc1cccc2cccnc12)C(Cl)(Cl)Cl (stereo unspecified)	16µM*	?	?	-26%	i	-26%
CCN(CC)c1ccc2cc(-c3nc(-c4ccccc4F)no3)c(=O)oc2c1	?	/	-16%	/	/	/
CC1(C)CC(=O)CC(C2(O)C(=O)N(Cc3ccccc3)c3ccccc32)O1 (stereo unspecified)	1.8µM*	?	2.6µM*	-2%	?	-4%
COC(=O)/C=C1\OCc2ccccc21	-6%	i	14%	0%	i	0%
Cc1ccc[n+](CC(=O)c2ccc(NC(=O)c3ccccc3)cc2)c1	-78%	i	-82%	4%	i	1%
CC(C)(CSc1ncccn1)NS(=O)(=O)c1ccccc1	-10%	i	-3%	4%	?	0%
CC(C)OC(=O)c1c2c(n3ccccc13)C(=O)c1ccccc1C2=O	13µM*	i	15µM*	0%	i	5%
COc1ccc(CN2C(=O)C(CC(=O)NCCc3ccccn3)CC(C(=O)N(C)C)=C2C)cc1 (stereo unspecified)	-18%	i	25%	0%	i	3%
COc1ccccc1S(=O)(=O)Cc1ccc(C(=O)N2CCN(c3cccc(Cl)c3)CC2)o1	5.8µM*	16µM*	6.5µM*	21µM*	6.5µM*	?
O=C(N/N=C/c1ccccc1O)c1ccncc1	3.7µM*	i	4.6µM*!	?	i	?
CN1CCN(c2ccc(-c3cccc4nccn34)cn2)CC1	?	i	?	5%	i	9%
COc1ccc(C(CNC(=O)c2ccccc2C)N2CCCC2)cc1 (stereo unspecified)	-2%	i	-20%	-10%	i	-2%
Cc1cccc(C)c1NC(=O)C(c1ccc(Cl)cc1Cl)N1CCCCC1 (stereo unspecified)	29µM*	?	18µM*	-3%	i	3%
NC1(C(=O)O)CCc2cc(P(=O)(O)O)ccc21 (stereo unspecified)	-15%	/	3%	/	/	/
CCn1c(SCC(=O)N2CCCc3ccccc32)nnc1-c1c[nH]c2ccccc12	?	i	?	-4%	i	-6%
COc1ccc(C2C(C(=O)Nc3ccccc3OC)=C(C)Nc3c(C(=O)Nc4ccccc4)cnn32)c(OC)c1 (stereo unspecified)	?	/	21µM*	/	/	/
O=S(=O)(c1ccccc1)N1CCC2(CCN(C(c3ccccc3)c3ccccc3)CC2)CC1	?	/	-8%	/	/	/
SMILES	TDP1 cell noCPT	KB-V1 cytotox	TDP1 cell CPT	HT1080 IDH1KD tx	KB-3-1 tox	HT1080NT lethal
CC(=O)c1cc(-c2ccccc2)n(CC(=O)Nc2cccc(C)c2)c1C	15µM*	i	18µM*	-14%	i	-25%
COc1ccc(S(=O)(=O)N(C)C[C@H]2Oc3c(NC(=O)C4CCCCC4)cccc3C(=O)N([C@H](C)CO)C[C@@H]2C)cc1	23µM*	i	?	-10%	i	-2%
Cc1cccc(N2C(=O)N(Cc3cccc(C#N)c3)c3ccccc3S2(=O)=O)c1	?	i	?	/	i	/
O=C(CSc1nc(=O)n(Cc2ccncc2)c2c1CCC2)Nc1ccccc1	3%	i	-2%	/	i	/
O=C(NCC(c1cccs1)N1CCOCC1)c1cc(F)cc(F)c1 (stereo unspecified)	15µM*	?	21µM*	5.8µM*	?	7.3µM*
CCC(C)(Oc1ccc(C2(c3ccc(OC(C)(CC)C(=O)O)cc3)CCCCC2)cc1)C(=O)O (stereo unspecified)	5%	/	10%	/	/	/
CC(C)c1c(C(=O)NCc2cccnc2)cnn1-c1nccc(-c2cccs2)n1	?	/	24%[9.04 µM]	/	/	/
NC(=O)CSc1nc2cc(S(=O)(=O)N3CCOCC3)ccc2o1	-3%	i	-2%	1%	i	1%
COCCN(CC(=O)Nc1cccc(C)c1C)C(=O)c1cc2ccccc2cc1OC	?	i	?	-2%	i	-2%
CC(C)c1nn2c(=O)cc(COC(=O)c3cccs3)nc2s1	4%	i	2%	/	i	/
OC(COc1ccc(OCC(O)CN2CCCCCC2)cc1)CN1CCCCCC1 (stereo unspecified)	?	i	-20%	-9%[9.24 µM]	i	-15%
COc1cccc(/C=N/NC(=O)CNC(=O)c2ccc3c(c2)OCCO3)c1O	?	i	16µM*	?	?	?
CC(C)C[C@H]1CN([C@@H](Cc2ccc(O)cc2)CN2CCC[C@@H]2CN2C(=S)NC[C@@H]2Cc2ccccc2)C(=S)N1CC1CCCCCC1	21µM*	i	?	-26%	i	?
COc1cnc(SC)nc1Nc1ccc(C#N)cc1	?	i	-25%	1%	i	0%
